IMPase Li inh: qHTS Assay for Identifying the Cell-Membrane Permeable IMPase Inhibitors: Potentiation with Lithium; CHO-M1 cells, IP1 TR-FRET (IP-One), carbachol + lithium; Potency, µM (top dose mostly 59.4 µM), for the others: at the top dose activity, negative = IMPase inhibition, hits mostly inhibitors; 210,000 tested, 0.35% active; AID 1457, 2008; active = well fitted curve in the direction sought with a large enough effect; inconclusive = small, poorly fitted or top-dose-only effect, or another doubt; inactive = no such curve, though single readings can be large; an effect the other way counts as inactive or inconclusive;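 also: IP1 builds up when IMPase is blocked and the TR-FRET signal falls; potency is read from the fitted curve at half-maximal effect; plate controls were basal vehicle for no effect and high inhibitor control for full effect; nearly all actives have a fitted effect of over 50% in size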
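Readout is a homogeneous TR-FRET IP1 immunoassay (Ex 320, Em 665 and 620), where raised cytosolic IP1 lowers signal. Cells were CHO-M1 treated 30 min at 37C with test compounds plus a little lithium; AC50 values came from Hill-equation fitting.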
NPSR antag: qHTS Assay for Antagonists of the Neuropeptide S Receptor: cAMP Signal Transduction. Q6W5P4. CHO-NPSR cells, cAMP TR-FRET, antagonist mode. Potency, µM (doses to about 38.3 µM), for inactives: at the top dose activity change, negative = inhibition, usual class: inhibitors. 220,000 tested, 1% active. AID 1461, 2008; active = well fitted curve in the direction sought with a large enough effect; inconclusive = small, poorly fitted or top-dose-only effect, or another doubt; inactive = no such curve, though single readings can be large; an effect the other way counts as inactive or inconclusive; also: potency is read from the fitted curve at half-maximal effect; nearly all actives have a fitted effect of over 50% in size
Target sequence (Q6W5P4 whole entry, looked up): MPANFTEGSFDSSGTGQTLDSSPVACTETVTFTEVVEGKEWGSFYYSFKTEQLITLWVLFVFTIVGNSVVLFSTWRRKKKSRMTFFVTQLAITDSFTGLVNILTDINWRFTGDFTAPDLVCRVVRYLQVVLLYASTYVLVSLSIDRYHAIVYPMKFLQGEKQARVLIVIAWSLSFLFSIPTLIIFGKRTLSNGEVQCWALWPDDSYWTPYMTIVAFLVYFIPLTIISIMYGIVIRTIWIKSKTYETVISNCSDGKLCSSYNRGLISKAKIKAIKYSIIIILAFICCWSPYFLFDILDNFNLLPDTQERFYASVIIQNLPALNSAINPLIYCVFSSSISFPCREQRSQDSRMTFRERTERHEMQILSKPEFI
PNC assembly inh: High Content Assay for Compounds that inhibit the Assembly of the Perinucleolar Compartment; PC3M PTB-GFP, PNC prevalence imaging, 16 h; hits give low values; activity change (PNC), negative = inhibition, % at 10 µM; 140,000 tested, 3.1% active; AID 2417, 2010;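 active = readout at or below -70, meaning at least 70% loss of cells showing the perinucleolar compartment, a nuclear body marking cancer cells; inconclusive = readout between -30 and a set limit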;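 also: plate controls were DMSO wells for no effect and camptothecin positive control wells for full effect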
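PC3M cells stably expressing PTB-GFP, 750–1000 cells/well, treated 16 h at 37 °C with compound (23 nl of library stock), in duplicate. After paraformaldehyde fixation and Hoechst stain, imaged at 20x; PNC prevalence scored by image analysis.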
IMPase cell inh: qHTS Assay for Identifying the Cell-Membrane Permeable IMPase Inhibitors; Inositol monophosphatase 1 (Rattus norvegicus), P97697; inhibition (IP1 accumulation), % at 46.1 µM; CHO-M1 cells, IP1 accumulation, HTRF TR-FRET ratio; 120,000 tested, under 10 active; active = well fitted curve in the direction sought with a large enough effect in the signal ratio, not every such curve was filed as active; inconclusive = small, poorly fitted or top-dose-only effect, or a change in a side signal; inactive = no such curve, though single readings can be large or run the other way; the % refers to the signal ratio;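 also: cells stimulated with carbachol in lithium chloride buffer; plate controls were DMSO basal wells for no effect and reference inhibitor wells for full effect; higher means more IMPase inhibition seen as more IP1 and lower FRET ratio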
Target sequence (P97697 whole entry, looked up): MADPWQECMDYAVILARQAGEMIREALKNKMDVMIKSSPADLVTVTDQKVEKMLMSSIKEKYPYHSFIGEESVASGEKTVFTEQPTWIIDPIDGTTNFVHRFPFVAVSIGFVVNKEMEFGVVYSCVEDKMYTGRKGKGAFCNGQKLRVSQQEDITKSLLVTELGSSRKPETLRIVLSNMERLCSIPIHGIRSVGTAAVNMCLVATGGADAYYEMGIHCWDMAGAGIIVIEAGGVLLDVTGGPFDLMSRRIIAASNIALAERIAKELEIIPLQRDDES
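CHO-M1, 2000 cells/well, cultured 16–30 h; cpd up to 46 uM; carbachol (50 uM solution, stimulation buffer w/ 50 mM LiCl, pH 7.4), 30 min 37C; IP-One TR-FRET, 10 min RT; Ex 320/Em 665, 620; Hill-fit AC50.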
ALDH1A1 block: qHTS Assay for Inhibitors of Aldehyde Dehydrogenase 1 (ALDH1A1) | Aldehyde dehydrogenase 1A1 (Homo sapiens), P00352 | Purified ALDH1A1, NADH fluorescence, propionaldehyde substrate | Potency, µM (doses to about 75.3 µM), without a hit: top-dose activity, negative = inhibition, usual class: inhibitors | 220,000 tested, 7.3% active | AID 1030, 2008;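 also: potency is read from the fitted curve at half-maximal effect; plate controls were no enzyme wells and a reference inhibitor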
HPGD inh: qHTS Assay for Inhibitors of HPGD (15-Hydroxyprostaglandin Dehydrogenase); 15-hydroxyprostaglandin dehydrogenase [NAD(+)] (Homo sapiens), P15428; purified HPGD, NADH fluorescence kinetic, PGE2 substrate; Potency, µM, for the others: top-dose activity change, negative = inhibition, usual class: inhibitors; 150,000 tested, 4.3% active; also: potency is read from the fitted curve at half-maximal effect
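20 nM HPGD preincubated 15 min at room temperature with compound in 50 mM Tris-HCl pH 8, 0.01% Tween 20. Started with 1 mM NAD+ and 30 uM prostaglandin E2; NADH fluorescence (360/450 nm) read 5 times over 30-s intervals, last minus first.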
An asterisk follows results filed as active; [ ] = dose if it differs, or a comment. Shown are actives, neighbours in structure and some others; about 11% of the full set was active somewhere. Unless noted, calls follow the shape of the dose curve; as a rule, active = well fitted inhibition curve with a large enough effect (not every such curve was filed as active); inconclusive = small, poorly fitted or top-dose-only effect, or another doubt; inactive = no such curve, though single readings can be large or run the other way. Unless noted, % is scaled to controls: 0 for no effect and ±100 for the full control effect.

What do the screens show for `CC(C)CN(CC(C)C)CC(O)COc1ccccc1Br` (configuration not stated)?
IMPase Li inh: 11%; NPSR antag: -26%; PNC assembly inh: inconclusive; ALDH1A1 block: 5%; HPGD inh: -17%

What do the screens show for `COc1ccc(NC(=O)C2CCCN(S(=O)(=O)c3ccc4c(c3)oc(=O)n4C)C2)cc1OC` (configuration not stated)?
IMPase Li inh: 8%[38.3 µM]; NPSR antag: -5%[46.1 µM]; PNC assembly inh: 10; IMPase cell inh: 3; ALDH1A1 block: -6%; HPGD inh: -14%

Results for Cc1ccc(CC(=O)NCC(C)C)cc1 ?
IMPase Li inh: -2%[38.3 µM]; NPSR antag: -5%[46.1 µM]; PNC assembly inh: inconclusive; IMPase cell inh: -13; ALDH1A1 block: -5%; HPGD inh: 18µM*

How did O=C1CCC(=O)N1c1cccc(OS(=O)(=O)c2ccccc2)c1 do in these assays?
IMPase Li inh: 3%; NPSR antag: 3%; PNC assembly inh: inconclusive; ALDH1A1 block: 0.35µM*; HPGD inh: -6%

What do the screens show for `COc1ccc(C(C)=O)cc1CSc1nnc(Nc2ccccc2)s1`?
IMPase Li inh: 6%; NPSR antag: 4%; PNC assembly inh: 4; ALDH1A1 block: inconclusive; HPGD inh: 25µM*

How did O=C(c1ccc(COc2ccccc2[N+](=O)[O-])o1)N1CCCCC1 do in these assays?
IMPase Li inh: -14%[38.3 µM]; NPSR antag: -4%[46.1 µM]; PNC assembly inh: -27; IMPase cell inh: 4; ALDH1A1 block: inconclusive; HPGD inh: 22µM*

How did O=C(O)CSc1cc(C(=O)c2cc(F)ccc2O)cn2c(=O)c3c(-c4ccccc4)csc3nc12 do in these assays?
NPSR antag: inconclusive; ALDH1A1 block: 7.9µM*

How did COc1cc(OC)c(-c2nnc3n(CCc4ccccc4)c(=O)c4ccccc4n23)cc1OC do in these assays?
IMPase Li inh: 0%; NPSR antag: 12%; PNC assembly inh: -19; IMPase cell inh: 1; ALDH1A1 block: inconclusive; HPGD inh: -23%

Results for Cc1c(N2C(=O)c3ccc4c5c(ccc(c35)C2=O)CC4)c(=O)n(-c2ccccc2)n1C ?
IMPase Li inh: inconclusive; NPSR antag: -2%[46.1 µM]; PNC assembly inh: -92*; IMPase cell inh: -21; ALDH1A1 block: inconclusive; HPGD inh: inconclusive

What do the screens show for `O=C(c1cc2c(ccc3ccccc32)oc1=O)N1CCCC1`?
IMPase Li inh: -9%[38.3 µM]; NPSR antag: -2%[46.1 µM]; PNC assembly inh: -4; IMPase cell inh: -7; ALDH1A1 block: inconclusive; HPGD inh: inconclusive

How did CC(C)=CCC/C(C)=C/CO do in these assays?
IMPase Li inh: 3%; ALDH1A1 block: 4%[13.5 µM]; HPGD inh: -9%

What do the screens show for `Cc1c(C(=O)OC2CCCC2)[nH]c2c1C(=O)CC(c1ccco1)C2` (configuration not stated)?
IMPase Li inh: 26%[38.3 µM]; NPSR antag: 27%[46.1 µM]; PNC assembly inh: -108*; IMPase cell inh: inconclusive; ALDH1A1 block: 11µM*; HPGD inh: -8%

How did O=C(CCC(=O)NCCCc1ccccc1)NCCCc1ccccc1 do in these assays?
IMPase Li inh: -5%; NPSR antag: 32%; PNC assembly inh: inconclusive; ALDH1A1 block: 3%; HPGD inh: -10%

What do the screens show for `COC(=O)c1ccccc1NC(=O)CN1CCC(n2nnc3cc(C(F)(F)F)ccc32)CC1`?
IMPase Li inh: 9%[38.3 µM]; NPSR antag: -12%[46.1 µM]; PNC assembly inh: inconclusive; IMPase cell inh: 0; ALDH1A1 block: 6%; HPGD inh: -13%

What do the screens show for `CCCc1cc(C(N)=O)c(NC(=O)C2CCCO2)s1` (configuration not stated)?
IMPase Li inh: 17%[38.3 µM]; NPSR antag: -12%[46.1 µM]; PNC assembly inh: 22; IMPase cell inh: -8; ALDH1A1 block: 14µM*; HPGD inh: inconclusive

Results for CC(C)(C)C(=O)OCCn1c(=O)c2cc3c(=O)n(CCOC(=O)C(C)(C)C)c(=O)c3cc2c1=O ?
NPSR antag: inconclusive; PNC assembly inh: inconclusive; IMPase cell inh: 6; ALDH1A1 block: 7%

What do the screens show for `Clc1cccc(Oc2cnns2)c1Cl`?
IMPase Li inh: 13%[38.3 µM]; NPSR antag: -10%[46.1 µM]; PNC assembly inh: inconclusive; IMPase cell inh: -4; ALDH1A1 block: inconclusive; HPGD inh: -28%

What do the screens show for `CC(=O)Nc1nc(C)c(C(C)=O)s1`?
IMPase Li inh: 28%[38.3 µM]; NPSR antag: 5%[46.1 µM]; PNC assembly inh: 30; IMPase cell inh: -13; ALDH1A1 block: -10%; HPGD inh: -20%

What do the screens show for `COc1ccccc1C(=O)NCCn1cc(SCC(=O)Nc2nnc(C)s2)c2ccccc21`?
IMPase Li inh: 14%[38.3 µM]; NPSR antag: inconclusive; PNC assembly inh: inconclusive; IMPase cell inh: 10; ALDH1A1 block: 0.32µM*; HPGD inh: -15%

What do the screens show for `CN(C)c1nc(NS(=O)(=O)c2ccc(Cl)cc2)nc(N(C)C)n1`?
IMPase Li inh: 3%[38.3 µM]; NPSR antag: -11%[46.1 µM]; PNC assembly inh: -121*; IMPase cell inh: -1; ALDH1A1 block: 2%; HPGD inh: -2%

What do the screens show for `O=[N+]([O-])c1cc(C(F)(F)F)ccc1Sc1nccn1Cc1ccccc1`?
IMPase Li inh: 5%[38.3 µM]; NPSR antag: -22%[46.1 µM]; PNC assembly inh: 5; IMPase cell inh: inconclusive; ALDH1A1 block: 3%; HPGD inh: -8%

Results for CC(C)(C)NC(=O)c1cccc(NC(=O)c2ccc(NC(=O)c3ccco3)cc2)c1 ?
IMPase Li inh: 33%[38.3 µM]; NPSR antag: -21%[46.1 µM]; PNC assembly inh: inconclusive; IMPase cell inh: -10; ALDH1A1 block: -13%; HPGD inh: -13%

What do the screens show for `CC(C)CCNC(=O)Cc1c(C(=O)O)[nH]c2ccc(Cl)cc12`?
NPSR antag: -3%[46.1 µM]; PNC assembly inh: 0; IMPase cell inh: -1; ALDH1A1 block: inconclusive

Results for Cc1cc(C)nc(SCc2nnc(SCC#N)n2-c2cccc(Cl)c2)n1 ?
IMPase Li inh: -5%[38.3 µM]; NPSR antag: -8%[46.1 µM]; PNC assembly inh: -8; IMPase cell inh: 9; ALDH1A1 block: 9%; HPGD inh: 16µM*

Results for Cc1ccc(C(=O)CSc2nc3cc(S(=O)(=O)N4CCOCC4)ccc3o2)cc1 ?
IMPase Li inh: 8%[38.3 µM]; NPSR antag: 9%[7.67 µM]; PNC assembly inh: 11; IMPase cell inh: 11; ALDH1A1 block: 14µM*; HPGD inh: 25µM*

How did Cc1ccc(CNC(=O)[C@H](C)[C@@H]2C[C@@]2(C)[C@@H](NC(=O)OCc2ccccc2)c2ccccc2)c(F)c1F do in these assays?
IMPase Li inh: -3%; ALDH1A1 block: 2%; HPGD inh: -17%

From PubChem BioAssay
